Experimental findings from the supplement of paper PMC10338343 are described below.

The test system of test [1] is MILI (PIWIL2) piRISC loaded with L1MC piRNA (26 nt). The test is described as follows: pre-steady-state target cleavage rate (min^-1); guide: L1MC piRNA 5'p-UAACUAAAUACUAUGCAAGCUGUAGG; higher = faster piRNA-guided slicing of the target. In a few lines:
(§1)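 In HEPES–potassium acetate buffer at 33 °C, […] transcribed, DNA-blocked target RNA library was mixed with 1 nM active affinity-purified piRISC carrying one synthetic guide, with or without 500 nM GTSF1 partner protein, for 0–8 or 0–960 min. Uncleaved targets were sequenced and normalised to depth and to weakly complementary targets; three trials were pooled and k3 was capped at 0.0001 min^-1. The pre-steady-state cleavage rate followed from a burst-and-steady-state fit.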

Test [2] has as its system EfPiwi piRISC loaded with L1MC piRNA (26 nt). The test is described as follows: pre-steady-state target cleavage rate (min^-1); auxiliary factor: 500 nM Ephydatia muelleri Gtsf1; guide: L1MC piRNA 5'p-UAACUAAAUACUAUGCAAGCUGUAGG; MIWI and MILI are mouse PIWI proteins and EfPiwi is from a freshwater sponge; tags in brackets are library labels; higher = faster piRNA-guided slicing of the target. The procedure, abridged: as §1
Setting [3] is: auxiliary factor: 500 nM mouse GTSF1.
The mark [4] stands for this setting: auxiliary factor: none (no GTSF1).

± gives the standard deviation.

Regarding UCCUGAUACAGCUUGCAUAGUAUUUAGUUA, the “pre-steady-state target cleavage rate” value amounted to 0.269 ± 0.02 in test [1] (setting [3]), 0.00917 ± 0.0027 in test [1] (setting [4]) and 0.0427 ± 0.014 in test [2].

Consider UCCUGGAUCAGCUUGCAUAGUAUUAUAGUUA, for which the “pre-steady-state target cleavage rate” value in test [1] (setting [3]) worked out at 0.283 ± 0.022; in test [1] (setting [4]), 0.00669 ± 0.0028; in test [2], 0.0796 ± 0.024.

For the sequence UCCUGGAACAGCUUGCAAAGUAUUUAGAUA, the “pre-steady-state target cleavage rate” value in test [1] (setting [3]) was 0.085 ± 0.014; in test [1] (setting [4]), 0.00298 ± 0.0022; in test [2], 0.0036 ± 0.0024.

UCCUCCUACAGGUUGCAAAGUAUUUAGUUA: the “pre-steady-state target cleavage rate” value in test [1] (setting [3]) is 0.142 ± 0.0086; in test [1] (setting [4]), 0.00921 ± 0.002; in test [2] it was 0.0547 ± 0.011.

In the case of UCCUGCUAGAGCUUGCAUAGUAUAUAGUUA, the “pre-steady-state target cleavage rate” value in test [1] (setting [3]) amounted to 0.176 ± 0.02; in test [1] (setting [4]) it was 0.00268 ± 0.0026; in test [2], 0.00471 ± 0.0017.

Turning to UCCUGGAACAGCUUGGCAUAGUAUUUAGUUA, the “pre-steady-state target cleavage rate” value in test [1] (setting [3]) is 0.48 ± 0.097; in test [1] (setting [4]), 0.00632 ± 0.0027; in test [2], 0.0094 ± 0.0031.

UCCUGCAACAGCUUGCUUAGUAUUUAGUUA: the “pre-steady-state target cleavage rate” value came out at 0.293 ± 0.016 in test [1] (setting [3]), 0.00661 ± 0.0026 in test [1] (setting [4]) and 0.0143 ± 0.0036 in test [2].

Regarding UCCUGGAUGAGCUUGCAAAGUAUUUAGUUA, the “pre-steady-state target cleavage rate” value was determined as 0.0794 ± 0.011 in test [1] (setting [3]), 0.00483 ± 0.0028 in test [1] (setting [4]) and 0.0322 ± 0.0094 in test [2].

On to UCCUGGUACAGCUUGCAUAGUAUUUAGUAUA, for which the “pre-steady-state target cleavage rate” value is 0.224 ± 0.031 in test [1] (setting [3]), 0.00565 ± 0.0029 in test [1] (setting [4]) and 0.00633 ± 0.0024 in test [2].

With UCCUCCUACAGCUUGCAUAGUAUUUUAGUUA, the “pre-steady-state target cleavage rate” value came out at 0.273 ± 0.019 in test [1] (setting [3]), 0.0124 ± 0.0038 in test [1] (setting [4]) and 0.0456 ± 0.014 in test [2].

As for UCCUGGAACAGCUCUGCAUAGUAUUUAGUUA, the “pre-steady-state target cleavage rate” value came out at 0.268 ± 0.012 in test [1] (setting [3]), 0.00871 ± 0.0031 in test [1] (setting [4]) and 0.0165 ± 0.005 in test [2].

UCCUCCUAGUCCUUGCAUAGUAUUUAGUUA: the “pre-steady-state target cleavage rate” value is 0.235 ± 0.018 in test [1] (setting [3]), 0.00692 ± 0.0015 in test [1] (setting [4]) and 0.0173 ± 0.0063 in test [2].

UCCUCCUACAGGUUGGAUAGUAUUUAGUUA: the “pre-steady-state target cleavage rate” value in test [1] (setting [3]) was 0.205 ± 0.012; in test [1] (setting [4]), 0.00699 ± 0.0018; in test [2] it was 0.0118 ± 0.0028.

As for UCCUCGAACAGCUUGCAUAGUAUUUAGUUA, the “pre-steady-state target cleavage rate” value in test [1] (setting [3]) amounted to 0.3 ± 0.017; in test [1] (setting [4]) it was 0.00922 ± 0.0026; in test [2], 0.198 ± 0.038.

Consider UCCUGGAACACGUUGCAUAGUAUUUAGUUA, for which the “pre-steady-state target cleavage rate” value in test [1] (setting [3]) came to 0.193 ± 0.014; in test [1] (setting [4]), 0.01 ± 0.0027; in test [2], 0.0172 ± 0.0053.

Turning to UCCUCCUACAGCUAGCAUAGUUUUUAGUUA, the “pre-steady-state target cleavage rate” value came out at 0.0658 ± 0.011 in test [1] (setting [3]), 0.00299 ± 0.0026 in test [1] (setting [4]) and 0.00442 ± 0.0017 in test [2].

For UCCUCCUUGAGCUUGCAUAGUAUUUAGUUA, the “pre-steady-state target cleavage rate” value in test [1] (setting [3]) came to 0.216 ± 0.018; in test [1] (setting [4]), 0.0051 ± 0.0021; in test [2] it was 0.0223 ± 0.0062.

For the sequence UCCUCCUACAGCUGGCAUAGUAUUUAGUUA, the “pre-steady-state target cleavage rate” value in test [1] (setting [3]) came out at 0.294 ± 0.02; in test [1] (setting [4]), 0.00732 ± 0.0023; in test [2], 0.0728 ± 0.02.

Consider UCCUGGUACAGCUUGCAUAGUAUUUAUGUUA, for which the “pre-steady-state target cleavage rate” value in test [1] (setting [3]) was 0.147 ± 0.036; in test [1] (setting [4]), 0.0114 ± 0.0044; in test [2] it was 0.00329 ± 0.0024.

UCCUGGAUGUCCUUGCAUAGUAUUUAGAUA: the “pre-steady-state target cleavage rate” value in test [1] (setting [3]) amounted to 0.118 ± 0.018; in test [1] (setting [4]), 0.00265 ± 0.0023; in test [2], 0.00461 ± 0.0029.

Turning to UCCUGGAACAGCAAGCAUAGUAUUUAGUUA, the “pre-steady-state target cleavage rate” value in test [1] (setting [3]) amounted to 0.275 ± 0.018; in test [1] (setting [4]), 0.00588 ± 0.0024; in test [2], 0.00853 ± 0.0027.

For UCCUGGAUCAGCUUGCAUAGUAUCUAGUUA, the “pre-steady-state target cleavage rate” value in test [1] (setting [3]) turned out to be 0.205 ± 0.02; in test [1] (setting [4]), 0.00466 ± 0.0024; in test [2] it was 0.0167 ± 0.005.

On to “UCCUGGAUGUCCUUGCAUAGUAUUUAGUUU [g2:g19:cont:t1U]”, for which the “pre-steady-state target cleavage rate” value amounted to 0.17 ± 0.022 in test [1] (setting [3]), 0.0113 ± 0.0024 in test [1] (setting [4]) and 0.00601 ± 0.0034 in test [2].
